This is one part of the list. Values without a mark were called inactive. How the calls were made is not given here.

Drawing on PubChem BioAssay AID651679 (Broad Institute, 2012), this text covers max activity for 20 compounds.

The test deals with Adenosylmethionine-8-amino-7-oxononanoate aminotransferase (Mycobacterium tuberculosis (strain ATCC 25618 / H37Rv)) (UniProt P9WQ81). The test can be described thus: inhibition of M. tuberculosis BioA aminotransferase – biochemical, plate reader, cherry-pick samples, set 03, dose response (AID 651679).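 Further: top concentration of the dilution series was 10 µM.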 Conditions: purified BioA enzyme.
Adenosylmethionine-8-amino-7-oxononanoate aminotransferase (Mycobacterium tuberculosis (strain ATCC 25618 / H37Rv)), sequence (P9WQ81 whole entry, looked up): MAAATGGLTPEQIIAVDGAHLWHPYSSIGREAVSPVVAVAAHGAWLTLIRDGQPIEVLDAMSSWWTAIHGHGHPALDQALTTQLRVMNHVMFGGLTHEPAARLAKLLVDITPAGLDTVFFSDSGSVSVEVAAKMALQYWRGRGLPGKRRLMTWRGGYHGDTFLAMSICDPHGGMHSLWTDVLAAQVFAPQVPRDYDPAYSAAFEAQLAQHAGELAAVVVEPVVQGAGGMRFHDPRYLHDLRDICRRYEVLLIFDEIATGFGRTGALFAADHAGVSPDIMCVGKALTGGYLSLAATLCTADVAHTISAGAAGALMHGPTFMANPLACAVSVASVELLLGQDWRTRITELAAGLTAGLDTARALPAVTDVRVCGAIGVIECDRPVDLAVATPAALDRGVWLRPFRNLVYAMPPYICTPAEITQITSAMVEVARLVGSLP
As to `COc1cc(-c2n[nH]c(=S)n2Cc2ccccc2)cc(OC)c1OC`, the max activity is -6.94% [at 0.6 µM].

Turning to `Cn1c(=O)c2c(nc(OCc3cccnc3)n2Cc2ccccc2)n(C)c1=O`, the max activity was -7.11% [at 0.3 µM].

Regarding `CC(=O)CSc1nnc(CSc2ncccn2)n1C1CCCCC1`, the max activity was 4.14%.

Take `CCC(CO)Oc1cc(NC(=O)c2cccc(F)c2)c2ncn(C(C)C)c2c1` (stereo not given): the max activity is -8.92%.

With `C=C(C)CSc1nc(N)c2c3c(sc2n1)CCC3`, the max activity was -5.78%.

Turning to `CCCOc1ccc2c3c(c(=O)oc2c1OCCC)CCC3`, the max activity is 12.3% [at 1.2 µM].

On to `CS(=O)(=O)N1[C@H](C(=O)NCc2ccncc2)[C@@H](CO)[C@@H]2Cn3c(ccc(C4=CCCCC4)c3=O)[C@@H]21`, for which the max activity is 4.42%.

`O=c1[nH]c(N2CCN(Cc3ccc4c(c3)OCO4)CC2)nc2c1CCCC2`: the max activity is -3.93% [at 5 µM].

Regarding `COCCNC(=O)C[C@H]1CC[C@@H]2[C@H](COc3ccc(NC(=O)Nc4cccc(F)c4)cc3C(=O)N2C)O1`, the max activity was 9.1%.

`Cc1c2cnn(CC(=O)NCc3ccccn3)c(=O)c2c(C)n1Cc1ccc(Cl)cc1`: the max activity is -3.46% [at 10 µM].

Consider `CC1(C)CC(=O)C=C(c2ccc3ncccc3c2)C1`, for which the max activity was -6.7%.

On to `Cc1nc2nc(SCC(=O)NCc3ccco3)nn2c(C)c1Cc1ccccc1`, for which the max activity was -11.9% [at 0.16 µM].

On to `C=CCn1c(SCc2c(C(=O)OC)sc(N)c2C(=O)OC)nnc1-c1ccc(Cl)cc1`, for which the max activity is -8.75%.

Regarding `Cc1c(OC(C)C(=O)NCC2CCC(C(=O)O)CC2)ccc2c1oc(=O)c1ccccc12` (stereo not given), the max activity is -6.87% [at 0.3 µM].

`CC(=O)O[C@]1(C(C)=O)CC[C@H]2[C@@H]3C=C(C)C4=CC(=O)CC[C@]4(C)[C@H]3CC[C@@]21C`: the max activity was -6.47% [at 0.6 µM].

`O=C(c1ccncc1)N1CC[C@@H]2[C@H]1c1cc(Br)ccc1N[C@@H]2CO`: the max activity is -4.43%.

With `Cc1nc(=O)c(-c2ccccc2)c(C)n1-c1ccc(Br)cc1`, the max activity is -5.48% [at 0.08 µM].

Consider `CC(=O)c1ccc(N2CCN(C(=O)c3ccc4nc[nH]c4c3)CC2)cc1`, for which the max activity was 5.95% [at 10 µM].

Take `O=C(CSc1n[nH]c(-c2cccnc2)n1)Nc1ccnc2ccccc12`: the max activity was -8.45%.

Consider `Cc1ccc(Cc2c(C)nc3nc(SCC(=O)NCCN4CCOCC4)nn3c2C)cc1`, for which the max activity was -9.07%.
